Experimental data as given in PubChem BioAssay (NCATS).
Inconclusive results are not listed. Activity calls are given as the source filed them. Unless noted, calls follow the shape of the dose curve; as a rule, active = well fitted curve in the direction sought with a large enough effect; inconclusive = small, poorly fitted or top-dose-only effect, or another doubt; inactive = no such curve, though single readings can be large; an effect the other way counts as inactive or inconclusive.

Columns and labels:
[1] = target: Alpha-galactosidase (Coffea arabica) (UniProt Q42656); assay: Counterscreen for Glucocerebrosidase Inhibitors: qHTS Assay for Coffee Bean alpha-Galactosidase at pH 5.9 (AID 998)
Procedure, shortened: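 Enzyme 2 nM + cpd (0.7 nM–77 uM titration) + 4-MU-alpha-Gal 80 uM, pH 5.9 citrate/Tween-20, RT 20 min, NaOH/glycine stop pH 10, fluor 365/440. Normalized to no-enzyme and full-activity controls; Hill-fit AC50.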

[2] = Validation screen for inhibitors of Lassa infection (AID 463096; calls by dose curve)
[3] = Inducers of the Endoplasmic Reticulum Stress Response (ERSR) in human glioma: Validation (AID 504836)
Procedure, shortened: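 Stably transfected U87-MG glioma cells carrying a GRP78-based luciferase sensor; 16 h compound incubation. Luminescence end-point read 10 min after Bright-Glo addition at room temperature.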

[4] = qHTS for Inhibitors of the Functional Ribonucleoprotein Complex (vRNP) of Lassa (LASV) Arenavirus: LASV Primary Screen - GLuc reporter signal (AID 1347082; calls by dose curve; tested in HEK293 reporter line; also: series mostly up to about 57 µM; nearly all actives have a fitted effect of over 60% in size)
[5] = qHTS for Inhibitors of the Functional Ribonucleoprotein Complex (vRNP) of Lassa (LASV) Arenavirus: Viability assay - alamar blue signal for LASV Primary Screen (AID 1347083; calls by dose curve; tested in HEK293 reporter line; also: series mostly up to about 57 µM; nearly all actives have a fitted effect of over 80% in size)
[6] = qHTS for Inhibitors of the Functional Ribonucleoprotein Complex (vRNP) of Lymphocytic Choriomeningitis Arenaviruses (LCMV): Viability assay - alamar blue signal for LCMV Primary Screen (AID 1347085; calls by dose curve; tested in HEK293 reporter line; also: series mostly up to about 57 µM; nearly all actives have a fitted effect of over 80% in size)
[7] = target: Nucleoprotein (Lymphocytic choriomeningitis virus (strain Armstrong)) (UniProt P09992); assay: qHTS for Inhibitors of the Functional Ribonucleoprotein Complex (vRNP) of Lymphocytic Choriomeningitis Arenaviruses (LCMV): LCMV Primary Screen - GLuc reporter signal (AID 1347086; calls by dose curve; also: series mostly up to about 57 µM; nearly all actives have a fitted effect of over 70% in size)
[8] = target: Alpha-galactosidase (Coffea arabica) (UniProt Q42656); assay: Counterscreen for Glucocerebrosidase Inhibitors: qHTS Assay for Coffee Bean alpha-Galactosidase at pH 4.5 (AID 957); also: series mostly up to about 77 µM
Procedure, shortened: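 Quantitative HTS of compounds (0.7 nM to 77 uM) against coffee bean alpha-galactosidase at pH 4.5, measuring 4-methylumbelliferone fluorescence released from 80 uM substrate.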

Measured: Potency

Chain of Alpha-galactosidase (Coffea arabica) (Q42656 whole entry, looked up): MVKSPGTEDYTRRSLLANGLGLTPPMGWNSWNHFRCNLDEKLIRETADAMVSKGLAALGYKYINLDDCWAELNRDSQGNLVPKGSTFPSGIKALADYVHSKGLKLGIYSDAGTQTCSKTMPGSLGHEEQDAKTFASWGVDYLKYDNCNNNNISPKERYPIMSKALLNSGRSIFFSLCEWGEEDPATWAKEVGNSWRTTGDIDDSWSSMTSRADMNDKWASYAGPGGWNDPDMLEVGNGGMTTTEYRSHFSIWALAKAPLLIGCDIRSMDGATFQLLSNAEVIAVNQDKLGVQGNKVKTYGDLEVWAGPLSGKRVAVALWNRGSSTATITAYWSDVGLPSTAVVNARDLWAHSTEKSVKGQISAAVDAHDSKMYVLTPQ
Chain of Nucleoprotein (Lymphocytic choriomeningitis virus (strain Armstrong)) (P09992 whole entry, looked up): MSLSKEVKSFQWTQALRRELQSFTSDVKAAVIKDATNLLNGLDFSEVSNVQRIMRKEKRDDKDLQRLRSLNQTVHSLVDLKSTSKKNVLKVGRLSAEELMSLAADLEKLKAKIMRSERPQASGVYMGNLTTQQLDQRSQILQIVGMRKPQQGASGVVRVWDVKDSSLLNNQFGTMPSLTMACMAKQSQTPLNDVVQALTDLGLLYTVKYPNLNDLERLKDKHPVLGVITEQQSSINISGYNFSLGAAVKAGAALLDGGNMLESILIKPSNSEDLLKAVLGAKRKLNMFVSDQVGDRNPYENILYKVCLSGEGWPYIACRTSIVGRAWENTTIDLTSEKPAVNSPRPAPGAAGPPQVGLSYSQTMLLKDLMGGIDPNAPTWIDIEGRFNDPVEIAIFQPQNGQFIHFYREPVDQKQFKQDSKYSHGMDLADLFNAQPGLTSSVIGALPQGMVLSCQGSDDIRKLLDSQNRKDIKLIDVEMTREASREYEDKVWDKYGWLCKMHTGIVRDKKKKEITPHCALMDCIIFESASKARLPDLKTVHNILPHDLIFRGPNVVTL

CCN(CC)CCOC(=O)c1cc(Cl)c(N)cc1OC
not listed: [8]
inactive: all other assays above

N[C@@H](Cc1ccc(O)c(I)c1)C(=O)O
inactive: all assays above

COc1ccc2c(c1)c(CC(=O)O)c(C)n2Cc1ccc(Cl)cc1
inactive: all assays above

C#CCn1c(=O)c2c(ncn2C)n(C)c1=O
inactive: all assays above

CNC(=O)c1cc2c(cn1)[nH]c1ccccc12
not listed: [8]
inactive: all other assays above

O=C(O)c1ccccc1Nc1ccccc1
inactive: all assays above

NCCCS(=O)(=O)O
inactive: all assays above

CCCOC(=O)c1c(-c2ccccc2)nc(CC)c(C(=O)SCC)c1CCC
not listed: [8]
inactive: all other assays above

O=C(O)c1cc(=O)c2c(Cl)cc(Cl)cc2[nH]1
inactive: all assays above

CNc1ncnc2c1ncn2[C@@H]1O[C@H](CO)[C@@H](O)[C@H]1O
inactive: [3] | [4] | [5] | [6] | [7]

CCCCCCCCCCC(C)(C)C(=O)Nc1c(OC)cc(OC)cc1OC
inactive: [3] | [4] | [5] | [6] | [7]

N#Cc1cc2nc(O)c(O)nc2cc1[N+](=O)[O-]
not listed: [8]
inactive: all other assays above

COc1cccc2c1[C@@H]1CN(CCCCn3c(=O)[nH]c4c(sc5ncc(-c6ccccc6)nc54)c3=O)C[C@@H]1CO2
inactive: [3] | [4] | [5] | [6] | [7]

CC(C)[C@@H]1CC[C@@H](C)C[C@@H]1P(=O)(c1ccccc1)c1ccccc1
inactive: [3] | [4] | [5] | [6] | [7]

c1ccc2nc(C3=NCCN3)ccc2c1
not listed: [8]
inactive: all other assays above

NC1(C(=O)O)CCCCC1
not listed: [1] | [3]
inactive: all other assays above

CSC(=N)N
not listed: [3]
inactive: all other assays above

O=c1[nH]c(=O)c2nc3ccccc3nc2[nH]1
not listed: [8]
inactive: all other assays above
